Laboratory results: PubChem BioAssay (NCI)
The panel holds about 83,000 compounds, 20% with a hit somewhere; the sample as a whole holds those more often.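 The endpoint reported here, percent growth, reads 100 for growth as untreated, 0 for no net growth and -100 for all cells dead.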 Active and inactive are the calls of the source. The calls were made as follows: active = growth percent below 10; inactive = the rest.

Test system: MDA-MB-468 breast
Assay: NCI-60 one-dose screen, 48 h (100 = growth as untreated, 0 = no growth, -100 = all killed)
Conditions: 10 µM unless noted

SMILES	growth
Clc1ccc(-c2nc(C(Cl)Cl)nc3cc(-c4ccccc4)nn23)cc1	-33.8% (active)
Cc1ccc(CNc2ccc3nc(CCC(C)C)[nH]c3c2)cc1	78.3% (inactive)
CC(=O)c1nc(Nc2ccc(C)cc2)sc1C	93.1% (inactive)
N#Cc1c(-c2ccc(C(F)(F)F)cc2)cc(N2CC(O)C2)n2c1nc1ccccc12	67.1% (inactive)
Oc1ccc(CN2CCC(N3CCCCC3)CC2)c2cccnc12	23.9% (inactive)
CCN1CCN(c2nc(NNC(=O)Cc3ccccc3)nc(N3CCN(C(c4ccccc4)c4ccccc4)CC3)n2)CC1	12.2% (inactive)
COC(=O)/C=C1\S/C(=N\NC(=O)c2cc3ccc2/C=C\c2ccc(cc2)/C=C\3)N(Cc2ccccc2)C1=O	21.1% (inactive)
CCOC(=O)c1c2c(n3cccc(F)c13)C(=O)c1ncccc1C2=O	39.6% (inactive)
NC(=N\N=C/c1cccc([N+](=O)[O-])c1)/C(N)=N\N=C/c1cccc([N+](=O)[O-])c1	64.9% (inactive)
CCCC(=O)Nc1ccc2c(c1)CN1C(=O)c3ccccc3C1=N2	97.8% (inactive)
Oc1ccc(-c2nc3ccc4[nH]ncc4c3c3c2CCCC3)c2cccnc12	-17.1% (active)
